# In the supplement of paper PMC8728848:
# About 410 targets per protein were measured; listed, in parts, are those with the strongest signals and a random draw of the rest.
# B1: AFL5 (Aspergillus fumigatus), Q4WB00 (protein)
# chain: MDNFMEMTKKLGHQPELLRLRALDATYDDALEGKLVVAPLDMSEPGKKILDSGTADGTWLRNVRSKQSVPHDYYGSDVEGELFPKDPDGITYFAHSFKDPWPQQYLGFFDLVHIRGSLAGSAPEGPAPVIQNLTTLLKPGGWVQLMEMNAFSPPPNGPAMTDFAKMASEMFTGIGVGDFANNNKSMLEDAGLKNVQEKRVIVNLGKKAKPELHDQSIHGVTGPIVPLTSVARTVKSSFTGEQLDALPARVKEELETEGGQVEMIIAFGQKA
# Experiments:
# Assay in all cases: glycan array binding signal (z-score within array); higher = stronger binding
# Settings in all cases: glycan notation: IUPAC condensed, linker removed
# Gal6P(b1-4)GlcNAc = molecular target: Gal6P(b1-4)GlcNAc
# How it was run: (§1)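 Glycan array binding is given as a within-array Z-score, which can be read as non-binding when negative. The arrays, 3228 of them, came from the Consortium for Functional Glycomics database and were retained only where the protein sequence was available. Z-scores were averaged across arrays of the same protein sequence at different concentrations or buffers and across linkers.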
# GalNAc(b1-3)GlcNAc = molecular target: GalNAc(b1-3)GlcNAc
# How it was run: as §1
# [1] = molecular target: GalNAc(b1-4)GlcNAc(b1-2)Man(a1-3)[GalNAc(b1-4)GlcNAc(b1-2)Man(a1-6)]Man(b1-4)GlcNAc(b1-4)GlcNAc
# How it was run: as §1
# GalNAc(b1-6)GalNAc = molecular target: GalNAc(b1-6)GalNAc
# How it was run: as §1
# GalNAc3S(b1-4)GlcNAc3S = molecular target: GalNAc3S(b1-4)GlcNAc3S
# How it was run: as §1
# GlcA(b1-6)Gal = molecular target: GlcA(b1-6)Gal
# How it was run: as §1
# [2] = molecular target: GlcA3S(b1-3)Gal(b1-4)GlcNAc(b1-2)Man
# How it was run: as §1
# [3] = molecular target: GlcNAc(a1-4)Gal(b1-4)GlcNAc
# How it was run: as §1
# [4] = molecular target: GlcNAc(b1-3)Gal(b1-3)GalNAc
# How it was run: as §1
# [5] = molecular target: GlcNAc(b1-3)Gal(b1-4)GlcNAc(b1-2)Man(a1-3)[GlcNAc(b1-3)Gal(b1-4)GlcNAc(b1-2)Man(a1-6)]Man(b1-4)GlcNAc(b1-4)[Fuc(a1-6)]GlcNAc
# How it was run: as §1
# [6] = molecular target: GlcNAc(b1-3)Gal(b1-4)GlcNAc(b1-3)Gal(b1-4)GlcNAc(b1-2)[GlcNAc(b1-3)Gal(b1-4)GlcNAc(b1-3)Gal(b1-4)GlcNAc(b1-6)]Man(a1-6)[GlcNAc(b1-3)Gal(b1-4)GlcNAc(b1-3)Gal(b1-4)GlcNAc(b1-2)Man(a1-3)]Man(b1-4)GlcNAc(b1-4)[Fuc(a1-6)]GlcNAc
# How it was run: as §1
# [7] = molecular target: GlcNAc(b1-3)Gal(b1-4)GlcNAc(b1-3)Gal(b1-4)GlcNAc(b1-3)Gal(b1-4)GlcNAc(b1-2)Man(a1-3)[GlcNAc(b1-3)Gal(b1-4)GlcNAc(b1-3)Gal(b1-4)GlcNAc(b1-3)Gal(b1-4)GlcNAc(b1-2)Man(a1-6)]Man(b1-4)GlcNAc(b1-4)[Fuc(a1-6)]GlcNAc
# How it was run: as §1
# [8] = molecular target: GlcNAc(b1-3)[GlcNAc(b1-4)][GlcNAc(b1-6)]GlcNAc
# How it was run: as §1
# [9] = molecular target: GlcNAc(b1-3)[GlcNAc(b1-6)]GalNAc
# How it was run: as §1
# Kdn(a2-6)Gal(b1-4)GlcNAc = molecular target: Kdn(a2-6)Gal(b1-4)GlcNAc
# How it was run: as §1
# Man(a1-3)[Man(a1-6)]Man = molecular target: Man(a1-3)[Man(a1-6)]Man
# How it was run: as §1
# [10] = molecular target: Neu5Ac(a2-3)Gal(b1-3)GalNAc6S
# How it was run: as §1
# [11] = molecular target: Neu5Ac(a2-3)Gal(b1-4)GlcNAc(b1-3)Gal(b1-4)GlcNAc(b1-3)Gal(b1-4)GlcNAc(b1-2)Man(a1-3)[Neu5Ac(a2-3)Gal(b1-4)GlcNAc(b1-3)Gal(b1-4)GlcNAc(b1-3)Gal(b1-4)GlcNAc(b1-2)Man(a1-6)]GalNAc
# How it was run: as §1
# [12] = molecular target: Neu5Ac(a2-3)Gal(b1-4)GlcNAc(b1-6)[Neu5Ac(a2-3)Gal(b1-3)]GalNAc
# How it was run: as §1
# [13] = molecular target: Neu5Ac(a2-3)Gal(b1-4)[Fuc(a1-3)]GlcNAc(b1-6)[Gal(b1-3)]GalNAc
# How it was run: as §1
# [14] = molecular target: Neu5Ac(a2-3)[GalNAc(b1-4)]Gal(b1-4)Glc
# How it was run: as §1
# [15] = molecular target: Neu5Ac(a2-6)Gal(b1-4)GlcNAc(b1-2)Man(a1-6)[GlcNAc(b1-2)Man(a1-3)]Man(b1-4)GlcNAc(b1-4)GlcNAc
# How it was run: as §1
# [16] = molecular target: Neu5Ac(a2-6)Gal(b1-4)GlcNAc(b1-3)Gal(b1-4)GlcNAc(b1-3)Gal(b1-4)GlcNAc(b1-2)Man(a1-3)[Neu5Ac(a2-6)Gal(b1-4)GlcNAc(b1-3)Gal(b1-4)GlcNAc(b1-3)Gal(b1-4)GlcNAc(b1-2)Man(a1-6)]GalNAc
# How it was run: as §1
# [17] = molecular target: Neu5Ac(a2-6)Gal(b1-4)GlcNAc(b1-3)Gal(b1-4)GlcNAc(b1-3)GalNAc
# How it was run: as §1
# Neu5Ac(a2-6)GalNAc = molecular target: Neu5Ac(a2-6)GalNAc
# How it was run: as §1
# [18] = molecular target: Neu5Ac(a2-6)GalNAc(b1-4)GlcNAc6S
# How it was run: as §1
# [19] = molecular target: Neu5Ac(a2-8)Neu5Ac(a2-8)Neu5Ac
# How it was run: as §1
# [20] = molecular target: Neu5Gc(a2-3)Gal(b1-3)GlcNAc
# How it was run: as §1
# [21] = molecular target: Neu5Gc(a2-3)Gal(b1-4)GlcNAc(b1-3)Gal(b1-4)GlcNAc(b1-2)Man(a1-3)[Neu5Gc(a2-3)Gal(b1-4)GlcNAc(b1-3)Gal(b1-4)GlcNAc(b1-2)Man(a1-6)]Man(b1-4)GlcNAc(b1-4)GlcNAc
# How it was run: as §1
binder,measurement,setting,value
B1,glycan array binding signal (z-score),Gal6P(b1-4)GlcNAc,-0.398
same,glycan array binding signal (z-score),GalNAc(b1-3)GlcNAc,-0.465
same,glycan array binding signal (z-score),[1],0.619
same,glycan array binding signal (z-score),GalNAc(b1-6)GalNAc,-0.013
same,glycan array binding signal (z-score),GalNAc3S(b1-4)GlcNAc3S,-0.187
same,glycan array binding signal (z-score),GlcA(b1-6)Gal,-0.217
same,glycan array binding signal (z-score),[2],0.082
same,glycan array binding signal (z-score),[3],-0.335
same,glycan array binding signal (z-score),[4],0.205
same,glycan array binding signal (z-score),[5],0.456
same,glycan array binding signal (z-score),[6],1.94
same,glycan array binding signal (z-score),[7],1.47
same,glycan array binding signal (z-score),[8],-0.493
same,glycan array binding signal (z-score),[9],-0.216
same,glycan array binding signal (z-score),Kdn(a2-6)Gal(b1-4)GlcNAc,0.092
same,glycan array binding signal (z-score),Man(a1-3)[Man(a1-6)]Man,0.203
same,glycan array binding signal (z-score),[10],-0.456
same,glycan array binding signal (z-score),[11],2.14
same,glycan array binding signal (z-score),[12],-0.74
same,glycan array binding signal (z-score),[13],0.716
same,glycan array binding signal (z-score),[14],-0.53
same,glycan array binding signal (z-score),[15],-0.146
same,glycan array binding signal (z-score),[16],2.17
same,glycan array binding signal (z-score),[17],-0.298
same,glycan array binding signal (z-score),Neu5Ac(a2-6)GalNAc,-0.731
same,glycan array binding signal (z-score),[18],0.024
same,glycan array binding signal (z-score),[19],0.079
same,glycan array binding signal (z-score),[20],-0.526
same,glycan array binding signal (z-score),[21],0.635
